S1P3 antag: S1P3 receptor antagonists, primary screen, cell-based; AID 485, 2006; hit rate 0.27% among 170,000; inhibition, % at 4.98 µM; Sphingosine 1-phosphate receptor 3 (Homo sapiens), Q99500; CHO S1P3 NFAT-BLA reporter, FRET fluorescence, antagonist mode;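 active = inhibition above the plate cutoff, the mean inhibition of test wells on that plate plus 3 SD, cut at about 28% in these data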;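 note: cells challenged with S1P at its EC80 of 0.8 µM; blue over green emission ratio from cleaved BLA substrate after 4 h stimulation; 0% = S1P-stimulated wells and 100% = unstimulated DMSO-only wells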
S1P4 agonist: S1P4 receptor agonists, primary screen, cell-based; Sphingosine 1-phosphate receptor 4 (Homo sapiens), O95977; S1P4-expressing cell line, agonist reporter assay; activation, % at 4.98 µM; hit rate 0.35% among 220,000; AID 1509, 2009; in the data active = activation above about 11%;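 note: 0% = DMSO vehicle and 100% = reference agonist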
Pf gamet viab: late stage P. falciparum gametocyte viability inhibitors, primary screen, ATP luminescence, HTS | P. falciparum stage V gametocytes, 24 h | inhibition, % at 10.9 µM | hit rate 0.065% among 150,000 | AID 743093, 2013;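 active = inhibition above the mean plus 3 SD of compounds within the control limits, set per campaign, cut at about 38% in these data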;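 note: 0% = DMSO wells and 100% = medium only without gametocytes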
S1P4 antag: S1P4 receptor antagonists, primary screen, cell-based. S1P4-expressing cells, antagonist mode, reporter read-out. inhibition, % at 4.98 µM. hit rate 0.26% among 220,000. AID 1510, 2009; in the data active = inhibition above about 29%;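 note: 0% = wells stimulated with agonist and 100% = vehicle wells without agonist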
EP2 mod: EP2 receptor modulators, cAMP readout, primary screen, cell-based, HTRF cAMP, PGE2 stimulation; Prostaglandin E2 receptor EP2 subtype (Homo sapiens), P43116; EP2-expressing cells, cAMP HTRF FRET, PGE2 co-stimulation; induction, % at 25 µM; hit rate 0.83% among 260,000; AID 940, 2007;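 active = compounds whose cAMP rise, as percent of the full-agonist control response, exceeds 60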;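 note: rat C6 glioma line stably carrying human EP2 under a CMV promoter; the protocol text gives 20 µM as final concentration; 100% = response of wells given 1 µM PGE2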
Target sequence (P43116 whole entry, looked up): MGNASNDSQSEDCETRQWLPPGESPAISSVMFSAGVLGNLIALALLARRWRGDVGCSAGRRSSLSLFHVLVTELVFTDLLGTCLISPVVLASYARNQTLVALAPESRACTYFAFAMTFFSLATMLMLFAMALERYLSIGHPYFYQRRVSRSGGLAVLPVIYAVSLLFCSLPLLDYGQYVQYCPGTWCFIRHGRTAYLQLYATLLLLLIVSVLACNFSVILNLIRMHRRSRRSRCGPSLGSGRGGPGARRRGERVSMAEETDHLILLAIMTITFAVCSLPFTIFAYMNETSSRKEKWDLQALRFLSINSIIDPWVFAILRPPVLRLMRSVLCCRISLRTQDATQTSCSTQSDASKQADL
EP2 antag: human EP2 receptor antagonists, primary screen, TR-FRET cAMP, C6 glioma cells | inhibition, % at 25 µM | hit rate 0.52% among 260,000 | AID 1422, 2008 | C6 glioma cells expressing human EP2; cells stimulated with saturating PGE2 | Prostaglandin E2 receptor EP2 subtype (Homo sapiens), P43116;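 active = percent inhibition above 40 after rounding to a whole number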;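 note: rat C6 glioma host cells with rolipram phosphodiesterase inhibitor present; the protocol text gives 20 µM as final concentration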
S1P4 ag conf: S1P4 receptor agonists, retest, confirmation, cell-based, high throughput. AID 1523, 2009. activation, % at 4.98 µM. shares compounds with S1P4 agonist. S1P4 agonist cell-based reporter assay. hit rate 7% among 740; in the data active = activation above about 12%;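 note: 0% = vehicle and 100% = full reference agonist response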
S1P1 ag: S1P1 receptor agonists, human, counter-screen for S1P4 agonist project, cell-based; activation, % at 4.98 µM; AID 1563, 2009; shares compounds with S1P4 agonist; hit rate 4% among 740; S1P1 agonist cell-based assay, activation; in the data active = activation above about 21%;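 note: 0% = vehicle wells and 100% = reference agonist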
* hit, by the source's call; / = no result shown. Most compounds without a hit are left out; they make up all but 1.9% or so of the library.

SMILES	S1P3 antag	S1P4 agonist	Pf gamet viab	S1P4 antag	EP2 mod	EP2 antag	S1P4 ag conf	S1P1 ag
COc1ccccc1CNC(=O)C1CCCN(c2ncccn2)C1 (stereo not drawn)	/	/	/	/	-24	7	/	/
COCCNC(=O)c1ccccc1NC(=O)c1cccc([N+](=O)[O-])c1C	-12	1	/	-4	0	3	/	/
Cc1ccc(-c2nc(NC(=O)c3cccs3)sc2C)cc1C	/	/	/	/	-15	6	/	/
CC(=O)Nc1ccc(S(=O)(=O)Oc2ccc(C(=S)N3CCCCC3)cc2)cc1	-5	29*	-4	-4	-44	7	0	7
COc1cc2cc(C)c(SCC(=O)N(C(C)C)C(C)C)nc2cc1OC	/	/	/	/	5	12	/	/
CC(C)(C)n1nnnc1C(c1cccs1)N(Cc1cccnc1)Cc1ccco1 (stereo not drawn)	/	1	/	-1	24	3	/	/
CCOC(=O)c1c(-n2c(C)cc(C=O)c2C)sc2c1CCCC2	/	16*	/	-12	48	7	21*	-7
CCc1nn(CC(=O)Nc2ccncc2)c(=O)c2cc3sccc3n12	/	/	/	/	-13	/	/	/
O=C(CN1C(=O)CSc2ccc(S(=O)(=O)N3CCOCC3)cc21)NCCCN1CCOCC1	-22	17*	-15	-3	16	2	-2	-4
CC(C(=O)Nc1ccccc1-c1ccccc1)N1CCN(C(=O)c2ccccc2)CC1 (stereo not drawn)	-20	0	2	14	1	9	/	/
CN(C)CCNC(=O)Cc1ncc(C(F)(F)F)cc1Cl	-5	2	-5	-8	-4	3	/	/
COc1ccc2cc(OC)c(C(=O)N3CCOCC3)cc2c1	-4	14*	4	-11	17	10	0	1
O=C(O)Cc1cc(Cl)ccc1O	/	/	/	/	22	15	/	/
COCCN1C(=O)C(=O)/C(=C(\O)c2ccc(C)cc2)C1c1ccc(O)c(OC)c1 (stereo not drawn)	/	/	/	/	0	6	/	/
COc1ccc(C)cc1N(C(=O)Cn1nnc(-c2ccc(C)cc2)n1)C(C)C(=O)NC1CCCC1 (stereo not drawn)	/	/	/	/	24	16	/	/
CCCCOc1ccccc1C1C(C(=O)OC)=CN(CC)C=C1C(=O)OC	-53	12*	/	-3	50	/	3	13
O=C(/C=C/c1ccc(F)cc1)N1CCN(c2ccccn2)CC1	-6	16*	4	-32	9	1	-1	-5
CC(C)(CN1CCCCCC1)NCc1ccc(OCCO)cc1	/	/	/	/	-8	3	/	/
COc1cc(C)nc(Nc2nc(C)c(C(C)=O)s2)n1	/	12*	/	-16	4	22	-3	0
O=C(CSc1nnc(CNC(=O)c2cccs2)o1)Nc1ccccc1	-16	12*	/	-6	4	10	0	-5
COCCNC(=O)Cn1nnc(-c2ccc(OC)cc2)n1	/	/	/	/	1	8	/	/
Cc1cc(C)c(S(=O)(=O)NCCc2ccccc2)c(C)c1	6	21*	-35	-9	-27	3	-1	-7
O=C1CC(c2ccccc2)=Nc2ccccc2N1	/	-1	-31	-4	-3	9	/	/
OCCOCCNc1ncnc2c1cnn2-c1ccc(Cl)cc1	/	68*	4	10	-17	15	0	8
C#CCNC1CCN(Cc2ccccc2)CC1c1ccccc1 (stereo not drawn)	/	/	/	/	15	/	/	/
SMILES	S1P3 antag	S1P4 agonist	Pf gamet viab	S1P4 antag	EP2 mod	EP2 antag	S1P4 ag conf	S1P1 ag
O=C(Nc1ccc(Cl)cc1Cl)C1CCC(=O)N1Cc1ccccc1Cl (stereo not drawn)	/	1	-27	-7	28	5	/	/
Cc1c(N/C(=N/S(=O)(=O)c2ccc(F)cc2)c2ccccc2)c(=O)n(-c2ccccc2)n1C	6	14*	-6	-5	4	-1	-3	-14
Cc1cc(C(=O)CN2C(=O)NC(C)(CC(C)C)C2=O)c(C)n1-c1ccc2c(c1)OCO2 (stereo not drawn)	3	13*	/	-9	13	7	-2	-1
O=C(N/N=C\c1ccc(O)c([N+](=O)[O-])c1)c1ccccc1-n1cccc1	3	16*	/	-26	-23	7	-2	1
O=C(Nc1nnc(C2CC2)s1)c1ccc(S(=O)(=O)c2ccccc2)cc1	/	14*	/	-14	28	11	-2	1
CCOc1ccc(C(=O)NCC(C)C)cc1	/	1	/	-9	7	12	/	/
CCOC(=O)N=Nc1c(O)n(CC(=O)OC)c2ccccc12	-12	-1	-15	-4	-1	1	/	/
CCc1nc(N)c(C#N)c(-c2cccc3ccccc23)c1C	/	16*	11	-3	24	/	-2	-3
COc1ccccc1N=c1oc2cc(O)ccc2cc1C(=O)NCC1CCCO1 (stereo not drawn)	4	38*	24	-35	27	6	1	2
COCCNC(=O)c1ccccc1NC(=O)Cc1ccccc1[N+](=O)[O-]	-6	235*	14	-1	-11	6	-3	-7
O=S(=O)(Nc1nc2ccccc2nc1Cl)c1ccccc1	-16	0	/	-1	42	9	/	/
CN(C(=O)Cc1ccsc1)c1nc2c(s1)CCc1occc1-2	/	/	/	/	-1	/	/	/
Cc1ccc(NC(=O)CN2CCC(N3CCCCC3)CC2)cc1F	/	/	/	/	6	11	/	/
COCCCn1c(=N)c(C(=O)NCC2CCCO2)cc2c(=O)n3ccccc3nc21 (stereo not drawn)	-7	12*	/	-15	34	19	3	2
O=C(NCC1(c2ccccc2)CCCC1)C(=O)NCC1(c2ccccc2)CCCC1	/	1	-6	-20	19	2	/	/
Cc1cc(C)c2c(=O)[nH]c(SCC(=O)NCCc3ccccc3)nc2n1	/	12*	/	-28	13	10	-2	-2
CN(Cc1ccccc1)c1nnc(N)s1	-2	13*	/	-10	8	6	-1	-8
NC(=O)c1c(NC(=O)c2ccc3ccccc3c2)sc2c1CCCC2	/	/	/	/	-68	12	/	/
CC(=O)Oc1cc2oc(=O)c3c(c2cc1Cl)CCC3	-28	15*	/	-14	17	2	1	-5
O=S(=O)(c1ccccc1)c1ccc(C(F)(F)F)cn1	-5	35*	-1	6	-8	5	-3	-4
N=c1oc2cc(O)ccc2cc1C(=O)Nc1nc2ccccc2s1	-103	92*	-10	-76	-38	19	80*	129*
CC(=O)Nc1ccc(C(=O)N/N=C/c2ccccc2OCc2ccccc2)cc1	1	19*	-14	4	-76	5	-2	-4
